The values that follow come from PubChem BioAssay (Tox21).

A short description of experiment [1]: qHTS assay to identify small molecule antagonists of the estrogen related receptor (ERR) signaling pathway from Tox21 library - cell viability counter screen (AID 1224834). Note: nearly all actives have a fitted effect of over 30% in size. Note: potency is the fitted concentration of half-maximal effect. The method, boiled down:
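In this quantitative HTS format, ERR cells receive compounds in DMSO and are incubated for 17.5 h at 37 C. Live-cell protease activity is then detected with CellTiter-Fluor.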

For experiment [2], the target named is Luciferin 4-monooxygenase (Photinus pyralis) (UniProt P08659). Put plainly: qHTS assay to identify small molecule inhibitors of firefly luciferase (AID 1224835). Note: series mostly up to about 120 µM; nearly all actives have a fitted effect of over 25% in size. The method, boiled down: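 Inhibition of purified Photinus luciferase is measured by luminescence. Substrate levels (D-luciferin, ATP) sit at their KM values. Each compound is tested in a concentration series.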
Sequence of Luciferin 4-monooxygenase (Photinus pyralis) (P08659 whole entry, looked up): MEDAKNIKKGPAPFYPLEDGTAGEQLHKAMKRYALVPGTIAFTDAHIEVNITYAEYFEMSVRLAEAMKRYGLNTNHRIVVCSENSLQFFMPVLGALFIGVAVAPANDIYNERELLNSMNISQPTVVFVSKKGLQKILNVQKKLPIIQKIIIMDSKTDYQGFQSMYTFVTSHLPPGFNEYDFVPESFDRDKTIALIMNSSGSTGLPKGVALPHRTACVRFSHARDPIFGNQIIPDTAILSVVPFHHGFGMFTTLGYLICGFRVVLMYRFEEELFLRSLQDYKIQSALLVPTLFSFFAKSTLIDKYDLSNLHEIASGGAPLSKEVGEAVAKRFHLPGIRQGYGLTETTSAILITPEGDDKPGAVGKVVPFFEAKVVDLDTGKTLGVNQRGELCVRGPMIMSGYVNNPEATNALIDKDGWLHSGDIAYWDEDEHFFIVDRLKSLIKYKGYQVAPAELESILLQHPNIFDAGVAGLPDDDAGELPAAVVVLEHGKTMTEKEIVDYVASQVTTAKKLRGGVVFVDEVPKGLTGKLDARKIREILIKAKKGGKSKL
Background: In qHTS, concentration-response curves come from the screen itself.

The nature of experiment [3]: qHTS assay to identify small molecule agonists of the constitutive androstane receptor (CAR) signaling pathway - cell viability counter screen (AID 1224836). Note: nearly all actives have a fitted effect of over 45% in size. Note: potency is the fitted concentration of half-maximal effect. The method, boiled down:
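Cells were seeded and incubated 4 hrs. Compounds were added across 15 concentrations together with PK11195 at 0.75 uM final. Plates were incubated 23 hrs at 37 C. CellTiter-Fluor was added and fluorescence measured.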

The nature of experiment [4]: qHTS assay to identify small molecule antagonists of the constitutive androstane receptor (CAR) signaling pathway - cell viability counter screen (AID 1224837). Note: nearly all actives have a fitted effect of over 45% in size. Note: potency is the fitted concentration of half-maximal effect. The method, boiled down: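 In quantitative HTS format, compounds at 15 concentrations were applied to HepG2 cells double-transfected with hCAR and CYP2B6-2.2kb under 50 nM CITCO stimulation; live-cell protease activity was read after 23 hr via CellTiter-Fluor.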

Experiment [5] in a line: qHTS assay to identify small molecule antagonists of the estrogen related receptor signaling pathway with the pleiotropic PPARgamma coactivator (PGC) from Tox21 10K library - cell viability counter screen (AID 1224840; active = well fitted cell-killing curve with a large enough effect in the repeat runs, not every such curve was filed as active; note: nearly all actives have a fitted effect of over 40% in size). The method, boiled down:
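Viability counter screen, PGC/ERR cells: 17.5 h compound exposure at 37 C, CellTiter-Fluor fluorescence endpoint.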

The target in experiment [6] is Nuclear receptor subfamily 1 group I member 3 (Homo sapiens) (UniProt Q14994). Put plainly: qHTS assay to identify small molecule antagonists of the constitutive androstane receptor (CAR) signaling pathway (AID 1224838). Note: nearly all actives have a fitted effect of over 40% in size. The method, boiled down:
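CITCO-stimulated (50 nM final) HepG2 cells stably transfected with hCAR and CYP2B6-2.2kb luciferase were exposed to compounds at 15 concentrations for 24 h at 37 C/5% CO2. A luciferase reagent was added and luminescence recorded after 30 min.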

The target is the same in experiment [7]. Put plainly: qHTS assay to identify small molecule agonists of the constitutive androstane receptor (CAR) signaling pathway (AID 1224839). Note: nearly all actives have a fitted effect of over 15% in size. Note: potency is the fitted concentration of half-maximal effect. The method, boiled down: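 Cells were plated and incubated 4 hrs, then dosed with compounds at 15 concentrations. PK11195 was added to 0.75 uM final. After 24 hrs at 37 C, luciferase luminescence was measured.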
Experiment [8] is described as follows: qHTS assay to identify small molecule antagonists of the estrogen related receptor signaling pathway with the pleiotropic PPARgamma coactivator (PGC) from Tox21 10K library (AID 1224841; call rule not given here; note: series mostly up to about 92 µM; actives are mostly falling curves and most rising ones were filed inactive; nearly all actives have a fitted effect of over 50% in size). The method, boiled down: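 In the PGC/ERR line, DMSO solutions of test chemicals are pin-delivered to 2,000 cells/well six hours after dispensing. Following eighteen hours' incubation, One-Glo reagent is added and luminescence recorded.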

Experiment [9] in a line: qHTS assay to identify small molecule agonists of the estrogen related receptor signaling pathway with the pleiotropic PPARgamma coactivator (PGC) from Tox21 10K library (AID 1224842). Note: nearly all actives have a fitted effect of over 15% in size. The method, boiled down: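 Luminescence from One-Glo (30 min, room temperature) measured after PGC/ERR cells had 18 h at 37 C with pinned compound (23 nL in DMSO). Cells had been seeded at 2,000 per well and pre-incubated 6 h.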

Inconclusive results are not listed. A number with no mark means an inactive call. Calls of active or inactive are those of the source. Unless noted, calls come from the whole dose curve; as a rule, active = well fitted curve in the direction sought with a large enough effect in the repeat runs; inconclusive = weak or mixed curves; inactive = no such curve, though single readings can be large; an effect the other way counts as inactive or inconclusive.

Sequence of Nuclear receptor subfamily 1 group I member 3 (Homo sapiens) (Q14994 whole entry, looked up): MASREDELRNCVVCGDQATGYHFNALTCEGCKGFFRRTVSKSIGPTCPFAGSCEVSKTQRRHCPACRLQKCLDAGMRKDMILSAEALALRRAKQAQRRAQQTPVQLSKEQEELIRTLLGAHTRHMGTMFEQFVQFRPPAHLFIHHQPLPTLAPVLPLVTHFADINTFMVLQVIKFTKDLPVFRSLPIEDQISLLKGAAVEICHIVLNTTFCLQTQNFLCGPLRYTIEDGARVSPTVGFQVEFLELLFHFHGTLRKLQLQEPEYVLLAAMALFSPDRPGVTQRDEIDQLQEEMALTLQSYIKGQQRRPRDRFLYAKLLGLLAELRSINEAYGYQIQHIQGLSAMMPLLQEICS

For `O=C(O)c1ccc(Cl)cc1Cl`, the Potency result in [1], in experiment [2], in experiment [3] and in experiment [4] was “inactive” in each case. The outcome in experiment [5] was inactive.
Consider `CC(C)C(=O)OCc1cccc(OC(=O)[C@@H]2N3C(=O)[C@@H](NC(=O)Cc4ccccc4)[C@H]3SC2(C)C)c1`, for which the Potency entry in experiment [1], in experiment [2], in experiment [3] and in [4] was “inactive” in each case. Moreover, in experiment [5], the call was inactive.
Turning to `O=C(/N=N/C(=O)OCc1ccccc1)OCc1ccccc1`, the Potency entry in experiment [1], in [3] and in [4] was “inactive” each time. Besides, the result in experiment [6] and in experiment [5] was inactive. In addition, the Potency in experiment [7] is 54.5 µM (active).
With `O=C1c2ccccc2C(=O)c2cc(S(=O)(=O)O)ccc21`, the Potency entry in [1], in [3], in [4] and in [7] was “inactive” each time. The result in experiment [6] and in [5] was inactive.
As to `O=C(NCC(O)CO)c1c(I)c(C(=O)NCC(O)CO)c(I)c(N(CCO)C(=O)CO)c1I` (configuration not stated), the Potency result in experiment [1], in [3], in experiment [4] and in experiment [7] was “inactive” throughout. Besides, the call in experiment [6] was inactive.
Regarding `O=C1c2ccccc2C(=O)C1c1ccccc1`, the Potency entry in [1], in experiment [3], in experiment [4] and in experiment [7] was “inactive” in each case. Moreover, the molecule was classed as inactive in experiment [6] and in experiment [5].
`Cc1ccccc1N=O`: the Potency entry in experiment [1], in experiment [2], in experiment [3], in [4] and in [8] was “inactive” each time. Further, in experiment [9], the result was inactive.
Take `CC(C)CC(=O)O`: the Potency entry in experiment [1], in experiment [2], in experiment [3] and in experiment [4] was “inactive” each time. For the same molecule, the call in experiment [5] and in experiment [9] was inactive.
Consider `CCCCOCCOC(=O)COc1nc(Cl)c(Cl)cc1Cl`, for which the Potency result in experiment [1], in experiment [2], in [3], in experiment [4] and in [8] was “inactive” in each case. In addition, the molecule was classed as inactive in experiment [5] and in [9].
On to `CC(S)C(=O)NCC(=O)O` (configuration not stated), for which the Potency result in experiment [1], in [3], in [4] and in experiment [7] was “inactive” each time. The molecule was classed as inactive in [6] and in experiment [5].
As to `Cc1ccc(S(=O)(=O)O)c(C)c1`, the Potency entry in [1], in [2], in experiment [3], in experiment [4] and in experiment [8] was “inactive” in each case. The call in experiment [5] and in [9] was inactive.
On to `CC(C)OC(=O)CCCCC(=O)OC(C)C`, for which the Potency result in [1], in experiment [2], in [3] and in [4] was “inactive” each time. Further, the molecule was classed as inactive in experiment [5].
As to `CC(CC=O)CCCC(C)(C)O` (configuration not stated), the Potency result in experiment [1], in experiment [2], in experiment [3], in experiment [4] and in experiment [8] was “inactive” each time. The result in experiment [5] and in experiment [9] was inactive.
For `CCCCCCCCCCCCCC`, the Potency result in experiment [1], in [2], in experiment [3], in [4] and in [8] was “inactive” in each case. Moreover, the call in [5] and in [9] was inactive.
For the molecule `CN1C(C)(C)CCCC1(C)C`, the Potency result in [1], in experiment [2], in [3] and in experiment [4] was “inactive” throughout. For the same molecule, the result in experiment [5] was inactive.
Regarding `O=Cc1ccc(Cl)c(Cl)c1`, the Potency result in experiment [1], in experiment [2], in experiment [3] and in experiment [4] was “inactive” throughout. Moreover, in [5], the result was inactive.
On to `O=C(O)c1cc(Br)c(O)c(Br)c1`, for which the Potency entry in [1], in [2], in experiment [3], in [4] and in experiment [8] was “inactive” each time. Moreover, the molecule was classed as inactive in experiment [5] and in experiment [9].
Take `CCC(C)(CCC(C)C)C(=O)O` (configuration not stated): the Potency entry in experiment [1], in experiment [2], in experiment [3], in experiment [4] and in [8] was “inactive” in each case. For the same molecule, the molecule was called inactive in [5] and in experiment [9].
As to `COC(=O)c1ccccc1C(=O)c1ccc(OCCN2CCCCC2)cc1`, the Potency result in [1], in [2], in experiment [3], in experiment [4] and in experiment [8] was “inactive” each time. In addition, the result in experiment [5] and in [9] was inactive.
As for `Oc1ccccc1-c1nnco1`, the Potency result in [1], in [2] and in [4] was “inactive” each time. Further, in [5], the call was inactive.
Regarding `CC1COc2ccccc2N1` (configuration not stated), the Potency entry in [1], in experiment [3], in experiment [4], in experiment [7] and in [8] was “inactive” throughout. Besides, the molecule was classed as inactive in experiment [6], in [5] and in experiment [9].
For `CC(C)CC(C)CC(C)CC(C)COC(=O)c1ccccc1C(=O)OCC(C)CC(C)CC(C)CC(C)C` (configuration not stated), the Potency result in experiment [1], in experiment [2], in experiment [3], in [4] and in [8] was “inactive” in each case. Also, the molecule was called inactive in [5] and in experiment [9].
Consider `CCO[Si](CCCS)(OCC)OCC`, for which the Potency entry in experiment [1], in experiment [2], in experiment [3], in [4] and in experiment [8] was “inactive” in each case. The molecule was called inactive in [5] and in experiment [9].
Consider `CCCCCOC(=O)CCC`, for which the Potency entry in [1], in experiment [2], in [3], in [4] and in [8] was “inactive” in each case. Also, the call in [5] and in experiment [9] was inactive.
`OCCCCC(O)CO` (configuration not stated): the Potency result in [1], in experiment [2], in experiment [3], in experiment [4] and in experiment [8] was “inactive” throughout. Besides, the result in experiment [5] and in [9] was inactive.
In the case of `Nc1ccc([N+](=O)[O-])c(N)c1`, the Potency in experiment [1] was 47.3 µM (active); in experiment [3], 53.1 µM (active); in [4], 47.3 µM (active). Also, the result in [6] and in experiment [9] was inactive. Moreover, the Potency entry in experiment [7] and in experiment [8] was “inactive” each time.
Regarding `NCCN1CCOCC1`, the Potency result in experiment [1], in experiment [3] and in [4] was “inactive” in each case.
Consider `Cc1cc2cc3c(C)cc(=O)oc3c(C)c2o1`, for which the Potency entry in experiment [1], in [3], in [4] and in [8] was “inactive” throughout. In addition, the molecule was classed as inactive in experiment [6], in experiment [5] and in [9]. Moreover, the Potency in [7] is 11.9 µM (active).
For the molecule `CCCCCCN`, the Potency entry in experiment [1], in experiment [2], in experiment [3] and in experiment [4] was “inactive” throughout. Also, in experiment [5], the molecule was classed as inactive.
For `CC(C)(C)NC(N)=O`, the Potency result in experiment [1], in experiment [2], in experiment [3], in [4] and in [8] was “inactive” each time. Also, the outcome in [5] and in experiment [9] was inactive.
With `Cc1[nH]cnc1-c1ccc(Cl)cc1`, the Potency entry in experiment [1], in [3] and in experiment [4] was “inactive” each time. In addition, the call in experiment [6] and in [5] was inactive.
Turning to `Nc1nnc(-c2cccc(Cl)c2Cl)c(N)n1`, the Potency entry in [1], in [2] and in experiment [4] was “inactive” in each case. The molecule was classed as inactive in experiment [5].
As for `Cc1cc(NC(=O)C2=C(O)c3ccccc3S(=O)(=O)N2C)no1`, the Potency result in experiment [1], in experiment [3] and in experiment [4] was “inactive” throughout.
Take `CC(=O)Nc1ccc(S(=O)(=O)Nc2ccc([N+](=O)[O-])cc2)cc1`: the Potency in experiment [1] is 23.7 µM (active). Moreover, the Potency result in experiment [2] and in experiment [7] was “inactive” throughout.
Turning to `CCCCCCCCOS(=O)(=O)O`, the Potency result in experiment [1], in experiment [2], in experiment [3], in experiment [4] and in [8] was “inactive” in each case. Besides, the result in experiment [5] and in experiment [9] was inactive.
